Results from PubChem BioAssay AID1159580 (chemical genetic matrix, 2015).
About 2,000 (36%) of roughly 5,500 compounds were called active. About 18% were inconclusive and are not listed. Cut-off read from the data, not from the text of the source: active = normalized growth mostly below about 0.91 (no sharp cut-off); inconclusive = no clear call, values can overlap the other calls; inactive = mostly above about 0.92. The list shows a part of the results.

Assay: chemical genetic growth profiling, strain panel (AID 1159580);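 note: tested at 20 µM; growth read once vehicle control cultures reached saturation at 30 °C; 1 = growth at the plate median or of vehicle wells; lower values mean less growth of the strain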
Settings: S. cerevisiae deletion strains, growth OD

Measured: normalized growth

O=C(OC1Cc2c(O)cc(O)cc2OC1c1cc(=O)c(O)c2c(O)c(O)cc(C3Oc4cc(O)cc(O)c4CC3O)c2c1)c1cc(O)c(O)c(O)c1 (stereo unspecified)
active: locus YAL013W, strain DEP1, active compounds read low 0.132 | locus YAL021C, strain ccr4, active compounds read low 0.794 | locus YAL026C, strain drs2, active compounds read low 0.856 | locus YBR009C, strain hhf1, active compounds read low 0.901 | locus YBR023C, strain chs3, active compounds read low 0.87 | locus YBR229C, strain ROT2, active compounds read low 0.766 | locus YBR231C, strain swc5, active compounds read low 0.819 | locus YCL029C, strain bik1, active compounds read low 0.816 | locus YDL035C, strain GPR1, active compounds read low 0.158 | locus YDL074C, strain BRE1, active compounds read low 0.286 | locus YDL101C, strain DUN1, active compounds read low 0.194 | locus YDL192W, strain arf1, active compounds read low 0.747 | locus YDR069C, strain doa4, active compounds read low 0.71 | locus YDR101C, strain arx1, active compounds read low 0.91 | locus YDR137W, strain rgp1, active compounds read low 0.844 | locus YDR150W, strain NUM1, active compounds read low 0.651 | locus YDR162C, strain NBP2, active compounds read low 0.0937 | locus YDR318W, strain mcm21, active compounds read low 0.828 | locus YDR334W, strain swr1, active compounds read low 0.873 | locus YDR388W, active compounds read low 0.888 | locus YDR502C, strain sam2, active compounds read low 0.645 | locus YEL061C, strain CIN8, active compounds read low 0.417 | locus YER111C, strain swi4, active compounds read low 0.885 | locus YER167W, strain BCK2, active compounds read low 0.585 | locus YFR010W, strain ubp6, active compounds read low 0.862 | locus YGL086W, strain mad1, active compounds read low 0.795 | locus YGL173C, strain kem1, active compounds read low 0.81 | locus YGL248W, strain PDE1, active compounds read low 0.345 | locus YGL253W, strain hxk2, active compounds read low 0.887 | locus YGR078C, strain PAC10, active compounds read low 0.704 | locus YGR135W, strain pre9, active compounds read low 0.67 | locus YGR229C, strain SMI1, active compounds read low 0.0876 | locus YGR252W, strain gcn5, active compounds read low 0.56 | locus YHR013C, strain ard1, active compounds read low 0.805 | locus YHR027C, strain rpn1, active compounds read low 0.812 | locus YHR030C, strain SLT2, active compounds read low 0.59 | locus YHR079C, strain IRE1 (second series), active compounds read low 0.864 | locus YHR129C, strain ARP1, active compounds read low 0.536 | locus YHR142W, strain chs7, active compounds read low 0.841 | locus YHR200W, strain rpn10, active compounds read low 0.794 | locus YIL066C, strain RNR3, active compounds read low 0.0947 | locus YIL073C, strain SPO22, active compounds read low 0.159 | locus YJL095W, strain BCK1, active compounds read low 0.154 | locus YJL134W, strain LCB3, active compounds read low 0.732 | locus YJL164C, strain tpk1, active compounds read low 0.868 | locus YJL166W, strain qcr8, active compounds read low 0.883
inactive: locus YAL030W, strain snc1, active compounds read low 0.971 | locus YBL061C, strain skt5, active compounds read low 0.932 | locus YBR021W, strain FUR4, active compounds read low 1.05 | locus YBR171W, strain sec66, active compounds read low 0.972 | locus YBR279W, strain paf1, active compounds read low 0.942 | locus YCL011C, strain gbp2, active compounds read low 0.948 | locus YCL016C, strain dcc1, active compounds read low 0.976 | locus YCL061C, strain MRC1, active compounds read low 0.942 | locus YCL069W, strain vba3, active compounds read low 0.986 | locus YCR088W, strain abp1, active compounds read low 1 | locus YDL005C, strain med2, active compounds read low 0.996 | locus YDL040C, strain nat1, active compounds read low 1 | locus YDL185W, strain tfp1, active compounds read low 0.92 | locus YDR001C, strain nth1, active compounds read low 0.992 | locus YDR159W, strain sac3, active compounds read low 1.06 | locus YDR195W, strain ref2 1.03 | locus YDR297W, strain sur2, active compounds read low 0.966 | locus YDR335W, strain msn5, active compounds read low 0.938 | locus YDR392W, strain spt3, active compounds read low 0.939 | locus YEL003W, strain gim4, active compounds read low 0.946 | locus YEL037C, strain rad23, active compounds read low 0.946 | locus YEL061C, strain CIN8 (second series), active compounds read low 0.992 | locus YER015W, strain faa2, active compounds read low 0.93 | locus YER016W, strain bim1, active compounds read low 0.968 | locus YER110C, active compounds read low 1.01 | locus YER155C, strain BEM2 (second series), active compounds read low 0.927 | locus YER155C, strain BEM2, active compounds read low 0.982 | locus YGL078C, strain dbp3, active compounds read low 1 | locus YGL167C, strain pmr1, active compounds read low 0.969 | locus YGL227W, strain vid30, active compounds read low 1 | locus YGL240W, strain doc1, active compounds read low 1 | locus YHR094C, strain hxt1, active compounds read low 0.982 | locus YIL125W, strain kgd1, active compounds read low 0.995 | locus YIR030C, strain dcg1, active compounds read low 0.956 | locus YJL092W, strain hpr5, active compounds read low 0.992 | locus YJL095W, strain BCK1 (second series), active compounds read low 0.96 | locus YJL115W, strain asf1, active compounds read low 0.986 | locus YJL129C, strain trk1, active compounds read low 1.04 | locus YJL154C, strain vps35, active compounds read low 1 | locus YJL168C, strain set2, active compounds read low 0.954
